Active and inactive are the calls of the source.
Assays:
[1] = tested on: Human papillomavirus type 1a protein E7 (residues 44-93); assay: small molecules binding HPV E7 44-93 – biochemical, small-molecule microarray, residues 44-93, 635 nm fluorescence, primary screen (AID 1108); conditions: fluorescence 635 nm, higher = more signal;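 also: E7 fragment applied at 1 µg/mL in TBST for 1 h at 4 C; score combines spot fluorescence with its signal to noise ratio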
[2] = hepatitis C replication reporter changes, two-sided – Huh7 cells, luciferase reporter, HCV replication inhibitor project, primary screen (AID 1109); conditions: Huh7 HCV replicon luciferase reporter, 48 h; higher = more signal;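 also: huh7 hepatoma cells harbouring a luciferase neomycin HCV replicon reporter; luciferase luminescence as measure of HCV replicon replication; test concentration not given here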
[3] = biological target: Left-right determination factor 2 (Homo sapiens) (UniProt O00292); assay: small molecules binding LEFTY2 protein – biochemical, small-molecule microarray, 635 nm fluorescence scan, primary screen (AID 1110); conditions: higher = more signal
Left-right determination factor 2 (Homo sapiens), sequence (O00292 whole entry, looked up): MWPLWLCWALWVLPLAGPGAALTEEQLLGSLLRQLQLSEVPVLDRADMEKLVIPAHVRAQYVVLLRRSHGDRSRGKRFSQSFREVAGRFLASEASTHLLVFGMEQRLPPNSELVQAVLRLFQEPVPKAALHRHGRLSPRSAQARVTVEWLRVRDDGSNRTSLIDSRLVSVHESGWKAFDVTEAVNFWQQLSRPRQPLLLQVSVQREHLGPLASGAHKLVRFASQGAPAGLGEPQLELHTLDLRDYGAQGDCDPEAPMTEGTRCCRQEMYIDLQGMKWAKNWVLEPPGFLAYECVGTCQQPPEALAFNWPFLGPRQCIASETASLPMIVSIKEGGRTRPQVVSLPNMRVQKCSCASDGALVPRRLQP

[4] = biological target: Calmodulin-1 (Homo sapiens) (UniProt P0DP23); assay: small molecules binding calmodulin-1 with EGTA – biochemical, small-molecule microarray, Cy5-labelled CALM1, profiling panel (AID 1111); conditions: Cy5-CALM1 binding fluorescence, higher = more signal;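 also: labelled calmodulin applied in Tris saline Tween buffer holding calcium plus EGTA and DTT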
[5] = biological target: Calmodulin-1 (Homo sapiens) (UniProt P0DP23); assay: small molecules binding Ca-loaded calmodulin-1 – biochemical, small-molecule microarray, Cy5-labelled CALM1, plus calcium, artefact control for SMM control-protein annotation, profiling panel (AID 1112); conditions: Cy5-CALM1 binding fluorescence, higher = more signal;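 also: score merges spot fluorescence with signal to noise from triplicate slides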
[6] = probe aWnt5a binding to arrayed compounds – biochemical, biotinylated probe, 635/667 nm fluorescence, primary screen (AID 1113); conditions: small-molecule microarray, higher = more signal;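 also: score merges 667 nm fluorescence intensity with signal-to-noise per printed feature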
[7] = probe aShh binding to arrayed compounds – biochemical, biotinylated probe, 635/667 nm fluorescence, primary screen (AID 1114); conditions: small-molecule microarray, higher = more signal;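 also: probe is biotin-labelled aShh protein from a stem cell growth factor screen; measures binding of labelled protein to compounds printed on the slide; score merges feature fluorescence at 667 nm with signal-to-noise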
[8] = probe aNog binding to arrayed compounds – biochemical, biotinylated probe, 635/667 nm fluorescence, primary screen (AID 1115); conditions: small-molecule microarray, higher = more signal;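 also: probe is biotinylated aNog protein used at 0.15 µg/mL for 1 h at 4 C; z-score combines 667 nm fluorescence of each spot with its signal to noise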
[9] = biological target: Torsin-1A-interacting protein 1 (Homo sapiens) (UniProt Q5JTV8); assay: compound microarray binding of lysate hLAP1 – cell lysate, small-molecule microarray, COS7 lysate, 635/667 nm fluorescence, primary screen (AID 1116); conditions: 635 nm fluorescence, higher = more signal
Torsin-1A-interacting protein 1 (Homo sapiens), sequence (Q5JTV8 whole entry, looked up): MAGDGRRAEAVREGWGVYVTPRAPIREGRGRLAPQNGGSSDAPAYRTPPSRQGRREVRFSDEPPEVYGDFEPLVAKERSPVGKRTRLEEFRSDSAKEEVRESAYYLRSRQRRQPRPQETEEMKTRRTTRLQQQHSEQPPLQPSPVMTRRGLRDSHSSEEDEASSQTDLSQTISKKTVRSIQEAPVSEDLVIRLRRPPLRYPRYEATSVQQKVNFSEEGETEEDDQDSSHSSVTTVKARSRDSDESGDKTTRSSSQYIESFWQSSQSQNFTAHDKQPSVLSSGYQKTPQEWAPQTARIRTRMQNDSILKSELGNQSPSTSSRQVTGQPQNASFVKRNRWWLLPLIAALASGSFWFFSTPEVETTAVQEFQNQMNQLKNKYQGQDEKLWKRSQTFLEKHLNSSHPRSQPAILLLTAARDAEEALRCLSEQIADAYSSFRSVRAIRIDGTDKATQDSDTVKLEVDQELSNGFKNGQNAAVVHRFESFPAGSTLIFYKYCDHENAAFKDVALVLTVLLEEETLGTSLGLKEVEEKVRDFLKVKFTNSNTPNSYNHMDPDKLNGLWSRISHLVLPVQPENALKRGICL

[10] = biological target: Alpha-bungarotoxin (Bungarus multicinctus) (UniProt P60615); assay: compounds binding labelled alpha-BTX control protein – biochemical, small-molecule microarray, Alexa647 label, 635/667 nm fluorescence, artefact control for SMM control protein annotation, profiling panel (AID 1117); conditions: alpha-BTX-A647 binding fluorescence, higher = more signal
Alpha-bungarotoxin (Bungarus multicinctus), sequence (P60615 whole entry, looked up): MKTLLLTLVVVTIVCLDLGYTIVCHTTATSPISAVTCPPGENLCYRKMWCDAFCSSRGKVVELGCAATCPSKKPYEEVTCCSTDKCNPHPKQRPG

[11] = biological target: Albumin (Bos taurus) (UniProt P02769); assay: compounds binding labelled BSA control protein – biochemical, small-molecule microarray, Alexa647 label, 635/667 nm fluorescence, artefact control for SMM control protein annotation, profiling panel (AID 1118); conditions: BSA-A647 binding, fluorescence 635 nm, higher = more signal;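 also: score merges 667 nm emission intensity and signal-to-noise per printed compound spot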
Albumin (Bos taurus), sequence (P02769 whole entry, looked up): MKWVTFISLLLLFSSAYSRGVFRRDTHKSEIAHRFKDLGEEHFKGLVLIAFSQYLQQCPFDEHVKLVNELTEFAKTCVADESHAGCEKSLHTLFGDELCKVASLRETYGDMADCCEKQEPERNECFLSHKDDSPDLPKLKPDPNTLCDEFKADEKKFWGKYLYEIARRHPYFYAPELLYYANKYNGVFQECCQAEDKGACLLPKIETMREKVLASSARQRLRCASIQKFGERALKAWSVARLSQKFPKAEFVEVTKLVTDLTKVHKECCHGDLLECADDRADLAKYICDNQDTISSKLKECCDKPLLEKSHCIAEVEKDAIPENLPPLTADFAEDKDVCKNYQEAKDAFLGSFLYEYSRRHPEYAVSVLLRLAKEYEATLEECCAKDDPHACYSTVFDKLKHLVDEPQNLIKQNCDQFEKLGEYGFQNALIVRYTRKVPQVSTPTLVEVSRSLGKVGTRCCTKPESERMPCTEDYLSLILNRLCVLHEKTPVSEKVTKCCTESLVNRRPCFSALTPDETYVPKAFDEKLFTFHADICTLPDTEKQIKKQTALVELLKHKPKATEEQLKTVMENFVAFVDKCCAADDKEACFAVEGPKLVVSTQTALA

[12] = probe aXIP binding to arrayed compounds – biochemical, NeuroSMM set, 635/667 nm fluorescence, primary screen (AID 1119); conditions: small-molecule microarray, higher = more signal, called active from +8 up or from −8 down;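 also: probe is the protein aXip251-270 applied at 1 µg/mL to compound-printed slides; binding of probe to printed compounds measured as 667 nm fluorescence plus signal to noise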
[13] = probe aNOTCH3 binding on compound microarray – biochemical, small-molecule microarray, 635/667 nm fluorescence, primary screen (AID 1120); conditions: higher = more signal;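 also: probe is a biotin-tagged antibody raised against NOTCH3 rather than NOTCH3 protein; score merges spot fluorescence near 667 nm with spot signal to noise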
[14] = probe aNOTCH2 binding on compound microarray – biochemical, small-molecule microarray, 635/667 nm fluorescence, primary screen (AID 1121); conditions: higher = more signal;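 also: score merges feature fluorescence read at 667 nm with its signal to noise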
[15] = biological target: Carbonic anhydrase 2 (Homo sapiens) (UniProt P00918); assay: compounds binding carbonic anhydrase 2 – biochemical, small-molecule microarray, Alexa647-labelled CAII, profiling panel (AID 1122); conditions: CAII-A647 binding fluorescence, higher = more signal
[16] = COS7 lysate on small-molecule microarray, probe aHis, 635 nm (AID 1123); conditions: COS7 cell lysate, fluorescence, higher = more signal;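 also: z-score combines 667nm fluorescence intensity with signal-to-noise per printed compound spot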
[17] = probe aLAP1 signal on lysate-treated microarray – cell lysate, small-molecule microarray, COS7 lysate, primary screen (AID 1124); conditions: probe aLAP1, fluorescence, higher = more signal;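 also: lysate comes from COS7 cells expressing LAP1 and is applied at 0.3 µg/mL; score merges spot fluorescence near 667 nm with signal-to-noise over triplicate slides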
[18] = tested on: Sam68 (KHDRBS1); assay: compounds binding KHDRBS1 protein – biochemical, small-molecule microarray, 635 nm fluorescence, primary screen (AID 1125); conditions: higher = more signal;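 also: score merges 667 nm channel intensity with signal to noise over triplicate slides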
[19] = tested on: Chordin-like protein 2 (CHRDL2); assay: compounds binding chordin-like 2 – biochemical, small-molecule microarray, 635 nm fluorescence, primary screen (AID 1126); conditions: fluorescence 635 nm, higher = more signal;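 also: printed compound slides probed with Chrdl2 protein at 4 µg/mL for 1 h at 4 C; score merges 667 nm emission intensity with signal to noise over three replicate slides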
[20] = biological target: Concanavalin-A (Canavalia ensiformis) (UniProt P02866); assay: compounds binding concanavalin A lectin – biochemical, small-molecule microarray, Alexa647 label, 635 nm, artefact control for SMM control protein annotation, primary screen (AID 1127); conditions: ConA-A647 binding fluorescence, higher = more signal;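 also: z combines 667 nm emission intensity with signal-to-noise across three replicate slides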
Concanavalin-A (Canavalia ensiformis), sequence (P02866 whole entry, looked up): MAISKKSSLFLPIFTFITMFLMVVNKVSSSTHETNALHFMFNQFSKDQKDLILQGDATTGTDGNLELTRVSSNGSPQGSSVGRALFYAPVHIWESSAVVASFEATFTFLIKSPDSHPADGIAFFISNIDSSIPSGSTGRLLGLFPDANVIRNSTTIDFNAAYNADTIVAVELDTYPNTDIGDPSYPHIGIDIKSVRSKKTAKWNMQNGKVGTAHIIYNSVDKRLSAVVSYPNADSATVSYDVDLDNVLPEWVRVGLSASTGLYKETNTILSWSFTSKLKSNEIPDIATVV

| Compound | composite z-score [1] | z-score [2] | composite z-score [3] | composite z-score [4] | composite z-score [5] | composite z-score [6] | composite z-score [7] | composite z-score [8] | composite z-score [9] | composite z-score [10] | composite z-score [11] | composite Z-score [12] | composite z-score [13] | composite z-score [14] | composite z-score [15] | composite z-score [16] | composite z-score [17] | composite z-score [18] | composite z-score [19] | composite z-score [20] |
| --- | --- | --- | --- | --- | --- | --- | --- | --- | --- | --- | --- | --- | --- | --- | --- | --- | --- | --- | --- | --- |
| N#Cc1ccc(NN2C(C(O)c3cccs3)C=CC3C(=O)N(c4ccccc4)C(=O)C32)cc1 (stereo not given) | 0.809 | -0.0582 | 0.268 | 0.41 | 0.314 | 0.0709 | -0.0977 | 1.43 | 1.52 | 0.122 | 0.536 | 0.388 (inactive) | 0.144 | -0.0136 | 0.817 | 2.28 | 0.672 | 1.01 | -0.0869 | 1.02 |
| CC(C)CNC(=O)[C@@H]1c2ccccc2C(=O)N(Cc2cc(C(F)(F)F)cc(C(F)(F)F)c2)[C@H]1c1ccc(CO)cc1 | -0.337 | -0.195 | -0.488 | -0.128 | 0.401 | 0.0437 | -0.155 | -0.247 | -0.0708 | -0.141 | -0.881 | 0.0089 (inactive) | 0.0596 | 0.127 | 0.5 | 0.361 | 0.0574 | -0.636 | -0.629 | -0.928 |
| C=C[C@H](COC(C)=O)N(Cc1ccc(OC(C)=O)c(OC)c1)S(=O)(=O)c1ccc(Br)cc1 | 1.29 | -0.0847 | 0.461 | 1.05 | 0.267 | 0.0479 | -0.291 | -0.407 | 0.788 | 0.998 | 0.777 | 0.365 (inactive) | 0.223 | 0.272 | 0.512 | 0.987 | 0.509 | 0.988 | 0.771 | 1.04 |
| O=C1N(CCS(=O)(=O)c2ccccc2)Cc2ccccc2[C@H]2OC(c3ccc(OCCCO)cc3)=N[C@@]12CCS(=O)(=O)c1ccccc1 | 0.961 | -1.55 | 0.558 | 1.25 | 0.38 | 0.115 | 0.0348 | 0.763 | 1.41 | 1.97 | -0.284 | 1.81 (inactive) | -0.0247 | -0.0586 | 0.524 | 2.64 | 0.708 | 1.3 | 0.242 | 1.22 |
| O=C1O[C@H](c2ccccc2)[C@H](c2ccccc2)N2[C@H]1[C@@H](C(=O)Nc1nc3ccccc3s1)[C@]1(C(=O)Nc3ccccc31)[C@H]2c1ccc(O)cc1 | 1.35 | -1.35 | 0.684 | 0.281 | -0.322 | -0.0903 | -0.138 | -0.0272 | 0.536 | 1.27 | 0.164 | 0.0275 (inactive) | 0.156 | -0.0873 | 0.36 | 1.66 | 0.293 | 1.02 | 0.701 | 1.07 |
| C[C@H]1NC(=O)[C@H](Cc2ccccc2)NC(=O)[C@@]23C(=O)N[C@@H](Cc4ccccc4)C2[C@H](C)[C@@]2(C)O[C@H]2C3/C=C/C/C=C\CNC1=O (stereo not given in full) | -0.794 | 0.136 | 0.133 | -0.638 | -0.859 | -0.146 | -0.324 | -0.429 | -0.214 | -0.407 | -1.45 | 0.572 (inactive) | -0.15 | -0.118 | -0.0479 | -1.21 | 0.0584 | -1.69 | 0.417 | -1.44 |
| COc1cc(CO)ccc1OC(C)=O | 0.464 | -0.147 | 0.388 | 0.0543 | -0.267 | 0.127 | 0.0815 | -0.0615 | 0.47 | 0.298 | 0.344 | 0.151 (inactive) | 0.262 | 0.0275 | 0.112 | 0.329 | 0.356 | 0.482 | 0.689 | 0.687 |
| CC(C)C[C@@H]1NC(=O)[C@@H]2C[C@H](C(=O)NCCCCCC[N+](C)(C)C)[C@H](c3ccc(O)cc3)N2C1=O | 1.15 | 0.0338 | 0.424 | 0.669 | -1.15 | -0.208 | 0.246 | -0.158 | 0.912 | 2 | -0.0787 | 0.729 (inactive) | 0.0562 | -0.189 | 0.678 | 1.58 | 0.301 | 1.25 | 1.33 | 0.989 |
| COC(=O)c1ccc(C23CC2(C(NP(=O)(c2ccccc2)c2ccccc2)c2ccccc2)C3)cc1 (stereo not given) | 1.31 | -1.17 | -0.0656 | 2.35 | 0.696 | 0.195 | 0.484 | -0.708 | 2.58 | 1.38 | 0.982 | 0.117 (inactive) | 0.325 | 0.359 | 0.819 | 2.8 | 1.02 | 0.921 | -1.12 | 0.484 |
| CN1C(=O)C2C(C1=O)C1C=C(CCCO)C2C(c2cccs2)N1C (stereo not given) | 0.0537 | -0.999 | -0.676 | 0.203 | 0.451 | -0.0462 | 0.469 | -0.395 | -0.646 | -0.513 | 0.565 | 0.654 (inactive) | -0.154 | -0.231 | 0.779 | 0.138 | 1.62 | -0.27 | -0.0999 | -0.774 |
| COCCOC(=O)N1C(=O)[C@@]2(c3cc(C#CCNC(N)=O)ccc31)[C@H](c1ccc(O)cc1)N1[C@H](c3ccccc3)[C@H](c3ccccc3)OC(=O)[C@H]1[C@@H]2C(=O)Nc1nc2ccccc2s1 | 0.793 | 0.171 | 0.691 | 1.41 | 0.707 | -0.0242 | -0.0626 | 0.167 | 0.0164 | 1.1 | 0.0631 | -0.162 (inactive) | 0.111 | -0.0432 | 0.266 | 1.17 | 0.243 | 0.942 | 0.554 | 1.09 |
